Results from PubChem BioAssay (EPA / NIEHS).
The source made the active and inactive calls. The calls were made as follows: active = hit-call score of the fitted dose curve at least 0.9, where 1 is the maximum; inactive = score below 0.9.

Columns and labels:
[1] = read-out: Cyclin Dependent Kinase Inhibitor 1A (CDKN1A), CDKN1A (gene 1026); experiment: LTEA_HepaRG_CDKN1A: Life Technologies and Expression Analysis (LTEA) Assay for Cyclin Dependent Kinase Inhibitor 1A (CDKN1A) using HepaRG (AID 2283450); conditions: mRNA level, 48 h; actives raise or lower the signal
Procedure, shortened: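 Differentiated HepaRG cells in serum-free induction medium, exposed 48 h in duplicate to eight half-log concentrations up to 100 uM in 0.5% DMSO. mRNA measured by TaqMan qRT-PCR, normalized to ACTB, GAPDH, POLR2A; bidirectional fit versus DMSO.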

[2] = read-out: Cyclin D1 (CCND1), CCND1 (gene 595); experiment: LTEA_HepaRG_CCND1: Life Technologies and Expression Analysis (LTEA) Assay for Cyclin D1 (CCND1) using HepaRG (AID 2283451); conditions: mRNA level, 48 h; actives raise or lower the signal
Procedure, shortened: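 Differentiated HepaRG cells exposed 48 h in serum-free induction medium to eight half-log concentrations from 100 uM top, 0.5% DMSO, duplicates. CCND1 mRNA measured by Fluidigm TaqMan qRT-PCR, normalised to ACTB, GAPDH, POLR2A; bidirectional fit.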

[3] = read-out: catalase (CAT), CAT (gene 847); experiment: LTEA_HepaRG_CAT: Life Technologies and Expression Analysis (LTEA) Assay for catalase (CAT) using HepaRG (AID 2283452); conditions: mRNA level, 48 h; actives raise or lower the signal
Procedure, shortened: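 Differentiated HepaRG cells in serum-free induction medium were dosed 48 h in duplicate, eight half-log concentrations from 100 uM in 0.5% DMSO. Transcript measured by TaqMan qRT-PCR, normalised to ACTB/GAPDH/POLR2A, fitted bidirectionally against DMSO.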

[4] = read-out: flavin-containing dimethylaniline monooxygenases 3 (FMO3), FMO3 (gene 2328); experiment: LTEA_HepaRG_FMO3: Life Technologies and Expression Analysis (LTEA) Assay for flavin-containing dimethylaniline monooxygenases 3 (FMO3) using HepaRG (AID 2283453); conditions: mRNA level, 48 h; actives raise or lower the signal
Procedure, shortened: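 FMO3 transcript quantified by TaqMan qRT-PCR against three housekeeping genes after 48 h chemical exposure of HepaRG cells. Eight-point half-log series, top 100 uM, 0.5% DMSO vehicle; phenobarbital 1mM induction control; up- or down-regulation fitted.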

[5] = read-out: Cytochrome P450 (CYP1A1), CYP1A1 (gene 1543); experiment: LTEA_HepaRG_CYP1A1: Life Technologies and Expression Analysis (LTEA) Assay for Cytochrome P450 (CYP1A1) using HepaRG (AID 2283454); conditions: mRNA level, 48 h; actives raise or lower the signal
Procedure, shortened: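 Differentiated human HepaRG cells, after 48 h plating, exposed in duplicate for 48 h in serum-free induction medium to 8 half-log concentrations up to 100 uM in 0.5% DMSO. CYP1A1 mRNA by qRT-PCR, normalized to ACTB/GAPDH/POLR2A; bidirectional fit versus DMSO.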

[6] = read-out: CFLAR gene, CFLAR (gene 8837); experiment: LTEA_HepaRG_CFLAR: Life Technologies and Expression Analysis (LTEA) Assay for CFLAR gene using HepaRG (AID 2283455); conditions: mRNA level, 48 h; actives raise or lower the signal
Procedure, shortened: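 Gain- or loss-of-signal changes in CFLAR transcript were fitted bidirectionally relative to 0.5% DMSO. Cells (HepaRG, duplicate wells) were dosed for 48 h across eight half-log concentrations topping at 100 uM; quantitation by TaqMan qRT-PCR.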

[7] = read-out: Forkhead box O1 (FOXO1), FOXO1 (gene 2308); experiment: LTEA_HepaRG_FOXO1: Life Technologies and Expression Analysis (LTEA) Assay for Forkhead box O1 (FOXO1) using HepaRG (AID 2283456); conditions: mRNA level, 48 h; actives raise or lower the signal
Procedure, shortened: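 Using one lot of HepaRG hepatic cells kept in 0.5% DMSO, the team applied test chemicals in duplicate, half-log dilutions from 100 uM, for 48 h. Expression, normalised to ACTB/GAPDH/POLR2A, was compared with vehicle in either direction.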

[8] = CEETOX_H295R_TESTO: CeeTox H295R High-throughput Steroidogenesis Assay for Testosterone (TESTO) (AID 2283457); conditions: actives raise or lower the signal
Procedure, shortened: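 H295R adrenal cells, passage ≤10, exposed to chemicals for 48 h. Testosterone in medium measured by MTBE extraction and HPLC-MS/MS against a 7-point standard curve. Bidirectional fit versus DMSO; MTT viability checked in the same wells.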

[9] = read-out: growth arrest and DNA damage 45 (GADD45A), GADD45A (gene 1647); experiment: LTEA_HepaRG_GADD45A: Life Technologies and Expression Analysis (LTEA) Assay for growth arrest and DNA damage 45 (GADD45A) using HepaRG (AID 2283458); conditions: mRNA level, 48 h; actives raise or lower the signal
Procedure, shortened: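 GADD45A expression was measured by TaqMan qRT-PCR against three housekeeping genes (ACTB, GAPDH, POLR2A) after 48 h treatment of HepaRG cells. Eight-point half-log series up to 100 uM in 0.5% DMSO, run in duplicate.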

[10] = read-out: Forkhead box O3 (FOXO3), FOXO3 (gene 2309); experiment: LTEA_HepaRG_FOXO3: Life Technologies and Expression Analysis (LTEA) Assay for Forkhead box O3 (FOXO3) using HepaRG (AID 2283459); conditions: mRNA level, 48 h; actives raise or lower the signal
Procedure, shortened: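 Gene-expression endpoint: FOXO3 transcript level by qRT-PCR in HepaRG cultures treated 48 h with chemicals up to 100 uM (half-log, 0.5% DMSO vehicle).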

[11] = read-out: ABC Transporter (ABCB1), ABCB1 (gene 5243); experiment: LTEA_HepaRG_ABCB1: Life Technologies and Expression Analysis (LTEA) Assay for ABC Transporter (ABCB1) using HepaRG (AID 2283460); conditions: mRNA level, 48 h; actives raise or lower the signal
Procedure, shortened: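 Human liver HepaRG line treated 48 h with up to 100 uM compound (eight half-log points, 0.5% DMSO); ABCB1 mRNA change fitted bidirectionally against DMSO controls.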

[12] = read-out: growth arrest and DNA damage 45 (GADD45B), GADD45B (gene 4616); experiment: LTEA_HepaRG_GADD45B: Life Technologies and Expression Analysis (LTEA) Assay for growth arrest and DNA damage 45 (GADD45B) using HepaRG (AID 2283461); conditions: mRNA level, 48 h; actives raise or lower the signal
Procedure, shortened: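 Differentiated human HepaRG cells in serum-free induction medium exposed 48 h in duplicate to eight concentrations, top 100 uM, half-log steps, 0.5% DMSO. GADD45B mRNA by TaqMan qRT-PCR, normalized to ACTB, GAPDH, POLR2A; bidirectional fit versus DMSO.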

[13] = read-out: ABC Transporter (ABCC3), ABCC3 (gene 8714); experiment: LTEA_HepaRG_ABCC3: Life Technologies and Expression Analysis (LTEA) Assay for ABC Transporter (ABCC3) using HepaRG (AID 2283462); conditions: mRNA level, 48 h; actives raise or lower the signal
Procedure, shortened: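 Differentiated human HepaRG cells exposed 48 h in serum-free induction medium, 0.5% DMSO vehicle, 8-point half-log series to 100 uM in duplicate. ABCC3 mRNA by qRT-PCR, normalised to ACTB, GAPDH, POLR2A; bidirectional fit vs DMSO.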

[14] = read-out: ABC Transporter (ABCB11), ABCB11 (gene 8647); experiment: LTEA_HepaRG_ABCB11: Life Technologies and Expression Analysis (LTEA) Assay for ABC Transporter (ABCB11) using HepaRG (AID 2283463); conditions: mRNA level, 48 h; actives raise or lower the signal
Procedure, shortened: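 Using HepaRG cultures held in 0.5% DMSO, chemicals were tested at half-log dilutions from 100 uM for 48 h. Induction or suppression of ABCB11 mRNA, normalized to ACTB, GAPDH and POLR2A, was fitted bidirectionally against vehicle.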

[15] = read-out: ABC Transporter (ABCC2), ABCC2 (gene 1244); experiment: LTEA_HepaRG_ABCC2: Life Technologies and Expression Analysis (LTEA) Assay for ABC Transporter (ABCC2) using HepaRG (AID 2283464); conditions: mRNA level, 48 h; actives raise or lower the signal
Procedure, shortened: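 Differentiated HepaRG cells in serum-free induction medium exposed 48 h to eight half-log concentrations up to 100 uM, 0.5% DMSO, in duplicate. ABCC2 mRNA measured by qRT-PCR (TaqMan, Fluidigm), normalized to ACTB, GAPDH and POLR2A. Fitted in both directions against DMSO.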

[16] = read-out: Broad substrate specificity ATP-binding cassette transporter ABCG2 (Homo sapiens) (UniProt Q9UNQ0); experiment: LTEA_HepaRG_ABCG2: Life Technologies and Expression Analysis (LTEA) Assay for ABC Transporter (ABCG2) using HepaRG (AID 2283465); conditions: mRNA level, 48 h; actives raise or lower the signal
Procedure, shortened: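 Gene expression of ABCG2 in HepaRG liver cells is quantified by qRT-PCR following 48 h exposure across an eight-point series topping at 100 uM. Values come from bidirectional fitting relative to DMSO vehicle.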

[17] = read-out: ATP-citrate lyase (ACLY), ACLY (gene 47); experiment: LTEA_HepaRG_ACLY: Life Technologies and Expression Analysis (LTEA) Assay for ATP-citrate lyase (ACLY) using HepaRG (AID 2283466); conditions: mRNA level, 48 h; actives raise or lower the signal
Procedure, shortened: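 ACLY expression changes in human HepaRG liver cells are quantified by qRT-PCR after 48 h exposure to test chemicals (maximum 100 uM, half-log steps). Values are fitted in both directions relative to 0.5% DMSO vehicle.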

[18] = read-out: Peroxisomal acyl-coenzyme A oxidase 1 (ACOX1) gene, ACOX1 (gene 51); experiment: LTEA_HepaRG_ACOX1: Life Technologies and Expression Analysis (LTEA) Assay for Peroxisomal acyl-coenzyme A oxidase 1 (ACOX1) gene using HepaRG (AID 2283467); conditions: mRNA level, 48 h; actives raise or lower the signal
Procedure, shortened: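 Human HepaRG hepatic cultures, 48 h treatment with test chemicals up to 100 uM. ACOX1 expression read by qRT-PCR relative to 0.5% DMSO vehicle.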

[19] = read-out: Alkaline Phosphatase, Placental (ALPP) gene, ALPP (gene 250); experiment: LTEA_HepaRG_ALPP: Life Technologies and Expression Analysis (LTEA) Assay for Alkaline Phosphatase, Placental (ALPP) gene using HepaRG (AID 2283468); conditions: mRNA level, 48 h; actives raise or lower the signal
Procedure, shortened: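 HepaRG cells plated 48 h, then exposed in duplicate for 48 h in serum-free induction medium to 8-point half-log series from 100 uM in 0.5% DMSO. ALPP mRNA by TaqMan qRT-PCR, normalized to ACTB/GAPDH/POLR2A; bidirectional fit versus DMSO.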

[20] = read-out: Cyclin D2 (CCND2), CCND2 (gene 894); experiment: LTEA_HepaRG_CCND2: Life Technologies and Expression Analysis (LTEA) Assay for Cyclin D2 (CCND2) using HepaRG (AID 2283449); conditions: mRNA level, 48 h; actives raise or lower the signal;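 also: CCND2 transcript measured by TaqMan qRT-PCR and normalised to three housekeeping genes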
Procedure, shortened: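 In this HepaRG study, an eight-point concentration series (max 100 uM, 0.5% DMSO) is applied for 48 h. CCND2 mRNA change is derived by qRT-PCR normalised to ACTB, GAPDH and POLR2A.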

Measured: AC50

Broad substrate specificity ATP-binding cassette transporter ABCG2 (Homo sapiens), sequence (Q9UNQ0 whole entry, looked up): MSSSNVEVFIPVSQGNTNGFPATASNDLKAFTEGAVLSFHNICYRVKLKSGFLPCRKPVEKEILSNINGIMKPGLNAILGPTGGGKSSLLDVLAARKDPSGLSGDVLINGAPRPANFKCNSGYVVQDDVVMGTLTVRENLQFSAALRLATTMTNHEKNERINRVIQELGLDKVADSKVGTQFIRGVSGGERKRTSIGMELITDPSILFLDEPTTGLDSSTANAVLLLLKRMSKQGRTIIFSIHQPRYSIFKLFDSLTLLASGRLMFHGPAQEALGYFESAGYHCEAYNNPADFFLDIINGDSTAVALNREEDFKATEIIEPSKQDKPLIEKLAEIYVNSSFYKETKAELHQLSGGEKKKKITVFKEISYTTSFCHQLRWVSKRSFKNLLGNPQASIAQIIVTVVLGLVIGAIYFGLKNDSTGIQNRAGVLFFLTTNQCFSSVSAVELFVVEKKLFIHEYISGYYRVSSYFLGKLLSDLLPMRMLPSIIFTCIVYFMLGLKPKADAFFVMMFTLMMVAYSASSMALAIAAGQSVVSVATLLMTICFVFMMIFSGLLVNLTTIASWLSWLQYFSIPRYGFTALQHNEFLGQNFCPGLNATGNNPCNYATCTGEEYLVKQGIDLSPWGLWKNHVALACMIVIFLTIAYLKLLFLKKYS

Cc1cccc(Nc2cc(Cl)nc(SCC(=O)O)n2)c1C
active: [5] 50 µM | [11] 50 µM | [15] 82.3 µM | [18] 10.9 µM
not listed: [20]
inactive: all other assays above

CC(=O)OC/C=C(\C)CCC=C(C)C
not listed: [2] | [8] | [11]
inactive: all other assays above

O=C(O)Cc1ccccc1Nc1c(Cl)cccc1Cl
active: [5] 76.4 µM | [11] 6.67 µM | [15] 13 µM
not listed: [8] | [20]
inactive: all other assays above
